An excerpt weighted towards active compounds, which were near 0.89% of everything screened.
RPL19A TOR yeast: alters RPL19A-GFP fluorescence in TOR pathway yeast screen. AID 2025. percent response vs DMSO, % at 10 µM. S. cerevisiae RPL19A-GFP strain, flow cytometry, 3 h; hits give low values. hit rate 0.3% among 330,000;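 active = percent response vs DMSO below 50%; inconclusive = fewer than 70 events counted for the yeast strain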;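 note: median channel GFP fluorescence of the barcoded RPL19A-GFP strain; ratio of sample median GFP to plate DMSO average so 100% = DMSO; lower means less RPL19A-GFP as with rapamycin TOR inhibition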
LAP4 TOR yeast: alters LAP4-GFP fluorescence in TOR pathway yeast screen. S. cerevisiae LAP4-GFP multiplex, flow cytometry GFP, 3 h; median GFP as percent of DMSO wells. GFP response vs DMSO, % at 10 µM. hit rate 0.34% among 320,000;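 active = GFP response vs DMSO above a set limit, about the screen mean plus 3 SD, cut at about 150% in these data; inconclusive = under 70 cell events counted for the yeast strain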
AGP1-GFP MLPCN: yeast TOR pathway AGP1-GFP modulation; S. cerevisiae AGP1-GFP multiplex flow cytometry, 3 h; GFP as percent of DMSO wells; GFP response vs DMSO, % at 10 µM; hit rate 0.02% among 320,000;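 active = GFP response relative to DMSO above a set limit, near screen average plus 3 SD, cut at about 150% in these data; inconclusive = fewer than 70 cells counted for the yeast strain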;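 note: median GFP channel fluorescence of the gated AGP1 strain per well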
CIT2-GFP yeast: modulators of TOR pathway CIT2-GFP in S. cerevisiae; S. cerevisiae CIT2-GFP strain, flow cytometry, 3 h; 100 means same as DMSO wells; GFP response vs DMSO, % at 10 µM; hit rate 0.065% among 320,000; AID 2029;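 active = GFP response relative to DMSO above a set limit, near the screen mean plus 3 SD, cut at about 150% in these data; inconclusive = Fewer than 70 cells measured for a yeast strain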;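 note: ratio of well median GFP fluorescence to mean of DMSO wells on the plate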
MEP2-GFP yeast: yeast TOR pathway MEP2-GFP modulation; S. cerevisiae MEP2-GFP strain, flow cytometry GFP, 3 h; 100% = DMSO control level; GFP response vs DMSO, % at 10 µM; hit rate 0.51% among 330,000;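 active = GFP response versus DMSO above a set limit, roughly screen mean plus 3 SD, cut at about 180% in these data; inconclusive = fewer than 70 cells counted for a yeast strain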;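 note: median GFP fluorescence of the barcode-gated MEP2-GFP cells per well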
Starred values were filed as active, the others as inactive; [ ] = remark or other dose.

Screening C#CCOCCOCCOCCNc1nc(N2CCN(C(=O)CCCCCCCCCCNC(=O)Cn3cc(CCCCCN)nn3)CC2)nc(N2CCN(C(=O)CCCCCCCCCCNC(=O)[C@@H](CCC(=O)O)n3cc(CCCCCN)nn3)CC2)n1 returned RPL19A TOR yeast 93, LAP4 TOR yeast 145, AGP1-GFP MLPCN 84, CIT2-GFP yeast 88 and MEP2-GFP yeast 90.
NC(=O)CC12CC3CC(C1)CC(CC(N)=O)(C3)C2 was read as RPL19A TOR yeast 99, LAP4 TOR yeast 101, AGP1-GFP MLPCN 105, CIT2-GFP yeast 98 and MEP2-GFP yeast 101.
Screening Cc1ccc(NCN2C(=O)C3C4C=CC(C4)C3C2=O)cc1 (configuration not stated) returned RPL19A TOR yeast 74, LAP4 TOR yeast 210*, AGP1-GFP MLPCN 142, CIT2-GFP yeast 125 and MEP2-GFP yeast 165.
`CC(OC(=O)CSc1ccc([N+](=O)[O-])cc1)C(=O)NCc1ccccc1` (configuration not stated) gave RPL19A TOR yeast 58, LAP4 TOR yeast 201*, AGP1-GFP MLPCN 83, CIT2-GFP yeast 85 and MEP2-GFP yeast 83.
For CCOc1ccc(C(=O)N2CCC3(CC2)NCCc2[nH]cnc23)cc1 the results were RPL19A TOR yeast 99, LAP4 TOR yeast 98, AGP1-GFP MLPCN 105, CIT2-GFP yeast 104 and MEP2-GFP yeast 99.
Screening NC(=O)C1CCN(C(=O)CCCCCn2c(=O)[nH]c3ccsc3c2=O)CC1 returned RPL19A TOR yeast 22*[may fluoresce violet], LAP4 TOR yeast 83, AGP1-GFP MLPCN inconclusive, CIT2-GFP yeast inconclusive and MEP2-GFP yeast 222*[may fluoresce violet].
Screening Cc1ccc(-c2c(C(=O)N/N=C/C3CC=CCC3)nnn2-c2nonc2N)cc1 (configuration not stated) returned RPL19A TOR yeast 106, LAP4 TOR yeast 103, AGP1-GFP MLPCN 103, CIT2-GFP yeast 110 and MEP2-GFP yeast 111.
For Cc1cc(O)c(C(=O)Nc2cccc(Cl)c2)c(=O)n1C the results were RPL19A TOR yeast 103, LAP4 TOR yeast 113, AGP1-GFP MLPCN 105, CIT2-GFP yeast 102 and MEP2-GFP yeast 107.
Screening COCCCN1C(=O)C2C(C(=O)Nc3cc(C)cc(C)c3)C3C=CC2(O3)C1C(=O)NC1CCCCC1 (configuration not stated) returned RPL19A TOR yeast 63, LAP4 TOR yeast 88, AGP1-GFP MLPCN 57, CIT2-GFP yeast 86 and MEP2-GFP yeast 217*.
CNc1nc(-c2cccs2)cc(C(F)(F)F)c1C#N was read as RPL19A TOR yeast 47*[may fluoresce violet], LAP4 TOR yeast 99, AGP1-GFP MLPCN 17, CIT2-GFP yeast inconclusive and MEP2-GFP yeast 592*[may fluoresce violet].
For CCOC(=O)c1c(C)[nH]c(C)c1C(=O)COC(=O)c1cc2ccccc2cc1O the results were RPL19A TOR yeast 112, LAP4 TOR yeast 127, AGP1-GFP MLPCN 104, CIT2-GFP yeast 154* and MEP2-GFP yeast 152.
For C=CCC1(N(C(C)=O)c2ccccc2C)CCCCC1 the results were RPL19A TOR yeast 97, LAP4 TOR yeast 96, AGP1-GFP MLPCN 100, CIT2-GFP yeast 90 and MEP2-GFP yeast 93.
For Cc1noc(C)c1S(=O)(=O)Nc1ccc(C#N)cc1 the results were RPL19A TOR yeast 92, LAP4 TOR yeast 103, AGP1-GFP MLPCN 118, CIT2-GFP yeast 156*[may fluoresce green] and MEP2-GFP yeast 106.
Screening CC1(OC(=O)c2ccco2)C(=O)C=C2C=C(c3ccc(C#N)cc3)OC=C2C1=O (configuration not stated) returned RPL19A TOR yeast 98, LAP4 TOR yeast 102, AGP1-GFP MLPCN 26, CIT2-GFP yeast inconclusive and MEP2-GFP yeast 100.
Cc1ccc(S(=O)(=O)c2cc3c(=O)n4ccccc4nc3n(CCc3ccccc3)c2=N)cc1 was read as RPL19A TOR yeast 43*[may fluoresce violet], LAP4 TOR yeast 85, AGP1-GFP MLPCN inconclusive, CIT2-GFP yeast inconclusive and MEP2-GFP yeast 217*[may fluoresce violet].
Screening CCCS/C(N)=N/N=C/c1cc(C)ccc1O returned RPL19A TOR yeast 57, LAP4 TOR yeast 110, CIT2-GFP yeast inconclusive and MEP2-GFP yeast 234*[may fluoresce violet].
`Cc1ccc(/C=C/S(=O)(=O)NCCC(=O)NCc2ccc(F)cc2)cc1` gave RPL19A TOR yeast 101, LAP4 TOR yeast 102, AGP1-GFP MLPCN 97, CIT2-GFP yeast 96 and MEP2-GFP yeast 96.
`Cc1cccc(N=c2c([N+](=O)[O-])nn(-c3ccc(Cl)cc3)n2O)c1` gave RPL19A TOR yeast 94, LAP4 TOR yeast 154*, AGP1-GFP MLPCN 88, CIT2-GFP yeast 101 and MEP2-GFP yeast 90.

High-throughput results as filed in PubChem BioAssay.
